The text below walks through data of the supplement of paper PMC13380429.

Experiment [1] concerns Vero E6 infected with SARS-CoV-2. The experiment is described as follows: morphology score (similarity to uninfected cells); higher = more like uninfected cells. The following applies: 24 h.
Experiment [2] shares this test system. The experiment is described as follows: SARS-CoV-2 infection rate relative to infected DMSO; higher = more infection, active = 60 or less. The following applies: 24 h.

On to `Cc1ccc(-c2ccc(C)cn2)nc1` [abametapir] (10 µM), for which the morphology score in experiment [1] stood at 0.0247. Moreover, the SARS-CoV-2 infection rate in experiment [2] was 106% (inactive).
Take `C/C(O)=C(\C#N)C(=O)Nc1cc(Br)ccc1Br` (10 µM): the morphology score in experiment [1] turned out to be 0.00477. Further, the SARS-CoV-2 infection rate in experiment [2] was 105% (inactive).
The like results for `NCC(=O)N1C[C@H](NC(=O)c2ccccc2)C[C@H]1C(=O)O` [danegaptide] (10 µM) were, in that order, 0.0415 and 105% (inactive).
In experiment [1], `CC(C(=O)O)c1ccc(C(=O)c2cccs2)cc1` (centres undefined) [suprofen] (10 µM) yielded a morphology score of 0.123. In addition, in experiment [2], the SARS-CoV-2 infection rate was 108% (inactive).
The like results for `Clc1ccc(-c2nc3sccn3c2/C=N/OCc2ccc(Cl)c(Cl)c2)cc1` (10 µM) were, in that order, 0.00562 and 107% (inactive).
Turning to `O=C1NN(C(=O)Nc2ccc(Br)cc2)[C@@H](c2ccccc2)[C@@H]1c1ccccc1` (10 µM), in experiment [1], the morphology score was -0.176. The SARS-CoV-2 infection rate in experiment [2] was 108% (inactive).
For the compound `O=C(O)CCCc1ccc(N(CCCl)CCCl)cc1` [chlorambucil] (10 µM), in experiment [1], the morphology score is 0.143. Besides, the SARS-CoV-2 infection rate in experiment [2] was 94% (inactive).
In experiment [1], `CC[C@H](C)[C@H](N)C(=O)O` [isoleucine] (10 µM) had a morphology score of 0.202. Besides, the SARS-CoV-2 infection rate in experiment [2] is 106% (inactive).
`C[C@H]1CC[C@H](n2c3cnccc3c3cnc(Nc4ccc5c(n4)CCN(C(=O)CO)C5)nc32)CC1` (10 µM) displayed a morphology score in experiment [1] of 0.0031. The SARS-CoV-2 infection rate in experiment [2] was 110% (inactive).
`CCn1cc(C(=O)O)c(=O)c2cnc(N3CCCC3)nc21` [piromidic-acid] (10 µM) came in with a morphology score in experiment [1] of 0.0342. Also, in experiment [2], the SARS-CoV-2 infection rate was 99.5% (inactive).
The like results for `CN(C)CCOC(c1ccccc1)c1ccccc1` [diphenhydramine] (10 µM) were, in that order, 0.203 and 86.5% (inactive).
The like results for `N[C@@H](Cc1cc(-c2ccc(Cl)cc2Cl)cc(CP(=O)(O)O)c1O)C(=O)O` (10 µM) were, in that order, -0.167 and 107% (inactive).
